Where a name gives a salt, the structure may show the parent alone.
System: Saccharomyces cerevisiae BY4741 SeMeCo community
Test: z-score of subpopulation abundance vs DMSO median, subpopulation auxotrophic for U; higher = larger share of this subpopulation than in DMSO controls
Conditions: 10 µM; 24 h; SM minimal medium; subpopulation (auxotrophy): U
Method in brief: (§1)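 Automated confocal microscopy of paraformaldehyde-fixed cells was used to follow a Saccharomyces cerevisiae BY4741 community carrying four plasmids, each restoring one auxotrophy and encoding a distinct fluorescent protein. The community was pre-grown overnight to OD600 1.0, diluted to 0.3, and added at 70 µl to 384-well plates acoustically predosed with library drugs (10 µM final) for 24 h of growth in minimal SM medium. Single-auxotroph fluorescent strains set thresholds and autofluorescence correction, and each subpopulation's abundance was scored as a z-score against the vehicle-well median.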

Structure (SMILES)	z-score of subpopulation abundance
CCCCOc1cc(C(=O)NCCN(CC)CC)c2ccccc2n1 [Dibucaine HCl]	0.46
Clc1ccc(CSC(Cn2ccnc2)c2ccc(Cl)cc2Cl)cc1 (stereo unspecified) [Sulconazole Nitrate]	1.17
COc1ccc(C2CNC(=O)C2)cc1OC1CCCC1 (stereo unspecified) [Rolipram]	-0.09
C[C@@H](NCCCc1cccc(C(F)(F)F)c1)c1cccc2ccccc12 [Cinacalcet HCl]	-1.21
Cc1cc(/C=C/c2ccc3cc(N(C)C)ccc3[n+]2C)c(C)n1-c1ccccc1 [pyrvinium]	0.84
CC(C)Cc1ccc(C(C)C(=O)O)cc1 (stereo unspecified) [Ibuprofen Lysine]	-3.65
CC[N+](C)(C)c1cccc(O)c1 [Edrophonium chloride]	1.2
Nc1ccc(S(N)(=O)=O)cc1 [Sulfanilamide]	0.22
CN(C)CCCC1(c2ccc(F)cc2)OCc2cc(C#N)ccc21 (stereo unspecified) [Citalopram HBr]	1.58
CN1CCCN=C1/C=C/c1cccs1 [Pyrantel Pamoate]	0.04
CN(C)CCC[C@@]1(c2ccc(F)cc2)OCc2cc(C#N)ccc21 [Escitalopram Oxalate]	-0.79
CCCCCC(=O)O[C@]1(C(C)=O)CC[C@H]2[C@@H]3CCC4=CC(=O)CC[C@]4(C)[C@H]3CC[C@@]21C [Hydroxyprogesterone caproate]	-0.21
C[C@]12CCC(=O)C=C1[C@@H]1C[C@@H]1[C@H]1[C@@H]3[C@@H]4C[C@@H]4[C@@]4(CCC(=O)O4)[C@@]3(C)CC[C@@H]12 [Drospirenone]	-0.17
CCC(C)(C)c1ccc(CC(C)CN2C[C@@H](C)O[C@@H](C)C2)cc1 (stereo partly specified) [Amorolfine HCl]	1.83
CC(=O)N[C@H]1[C@H]([C@H](O)[C@H](O)CO)OC(C(=O)O)=C[C@@H]1NC(=N)N [Zanamivir]	-1.03
CCC(=O)c1c(O)cc(O)cc1O [Flopropione]	-0.13
CCCCCNC(=N)N/N=C/c1c[nH]c2ccc(OC)cc12 [Tegaserod Maleate]	-1.24
CC(C)c1c(C(=O)Nc2ccccc2)c(-c2ccccc2)c(-c2ccc(F)cc2)n1CC[C@@H](O)C[C@@H](O)CC(=O)O [Atorvastatin]	0.32
Cc1cc(NS(=O)(=O)c2ccc(N)cc2)no1 [Sulfamethoxazole sodium]	0.7
COC(=O)C1=C(C)NC(C)=C(C(=O)OC(C)(C)CN(C)CCC(c2ccccc2)c2ccccc2)C1c1cccc([N+](=O)[O-])c1 (stereo unspecified) [Lercanidipine]	-0.86
NC1CCN(c2nc3c(cc2F)c(=O)c(C(=O)O)cn3-c2ccc(F)cc2F)C1 (stereo unspecified) [Tosufloxacin p-Toluenesulfonate Hydrate]	-0.39
CC1(C)S[C@@H]2[C@H](NC(=O)[C@H](N)c3ccc(O)cc3)C(=O)N2[C@H]1C(=O)O [Amoxicillin]	0.14
CCC1=C(C)CN(C(=O)NCCc2ccc(S(=O)(=O)NC(=O)N[C@H]3CC[C@H](C)CC3)cc2)C1=O [Glimepiride]	-0.47
O=C(O)c1ccccc1C(=O)Nc1ccc(S(=O)(=O)Nc2nccs2)cc1 [Phthalylsulfathiazole]	1.18
Cc1ccc(Sc2ccccc2N2CCNCC2)c(C)c1 [Vortioxetine]	-0.12
CN(Cc1cnc2nc(N)nc(N)c2n1)c1ccc(C(=O)N[C@@H](CCC(=O)O)C(=O)O)cc1 [Methotrexate disodium]	-4.34
Clc1ccc(CCC(Cn2ccnc2)Sc2c(Cl)cccc2Cl)cc1 (stereo unspecified) [Butoconazole nitrate]	1.85
CCC[S+]([O-])c1ccc2[nH]c(NC(=O)OC)nc2c1 (stereo unspecified) [Albendazole Oxide]	0.49
COC(=O)C1=C(C)NC(C)=C(C(=O)OC)C1c1ccccc1[N+](=O)[O-] [Nifedipine]	0.12

System: Saccharomyces cerevisiae BY4741 SeMeCo community
Test: z-score of subpopulation abundance vs DMSO median, subpopulation auxotrophic for H; higher = larger share of this subpopulation than in DMSO controls
Conditions: 10 µM; 24 h; SM minimal medium; subpopulation (auxotrophy): H
Method in brief: as §1

Structure (SMILES)	z-score of subpopulation abundance
Clc1ccc(CSC(Cn2ccnc2)c2ccc(Cl)cc2Cl)cc1 (stereo unspecified) [Sulconazole Nitrate]	22
COc1ccc(C2CNC(=O)C2)cc1OC1CCCC1 (stereo unspecified) [Rolipram]	-0.68
C[C@]12CC[C@@H]3c4ccc(O)cc4CC[C@H]3[C@@H]1CC[C@@H]2OC(=O)CCC1CCCC1 [Estradiol Cypionate]	-0.04
C[C@@H](NCCCc1cccc(C(F)(F)F)c1)c1cccc2ccccc12 [Cinacalcet HCl]	0.26
Cc1cc(/C=C/c2ccc3cc(N(C)C)ccc3[n+]2C)c(C)n1-c1ccccc1 [pyrvinium]	-3.04
CCCN(CCC)CCc1cccc2c1CC(=O)N2 [Ropinirole HCl]	-0.16
CN(C)CCCC1(c2ccc(F)cc2)OCc2cc(C#N)ccc21 (stereo unspecified) [Citalopram HBr]	0.36
CN1CCCN=C1/C=C/c1cccs1 [Pyrantel Pamoate]	1.26
CN(C)CCC[C@@]1(c2ccc(F)cc2)OCc2cc(C#N)ccc21 [Escitalopram Oxalate]	-0.42
CCCCCC(=O)O[C@]1(C(C)=O)CC[C@H]2[C@@H]3CCC4=CC(=O)CC[C@]4(C)[C@H]3CC[C@@]21C [Hydroxyprogesterone caproate]	1.49
C[C@]12CCC(=O)C=C1[C@@H]1C[C@@H]1[C@H]1[C@@H]3[C@@H]4C[C@@H]4[C@@]4(CCC(=O)O4)[C@@]3(C)CC[C@@H]12 [Drospirenone]	-0.17
CC[C@H]1OC(=O)[C@H](C)[C@@H](O[C@H]2C[C@@](C)(OC)[C@@H](O)[C@H](C)O2)[C@H](C)[C@@H](O[C@@H]2O[C@H](C)C[C@H](N(C)C)[C@H]2O)[C@](C)(O)C[C@@H](C)/C(=N\OCOCCOC)[C@H](C)[C@@H](O)[C@]1(C)O [Roxithromycin]	0.59
CCC(C)(C)c1ccc(CC(C)CN2C[C@@H](C)O[C@@H](C)C2)cc1 (stereo partly specified) [Amorolfine HCl]	8.59
CC(=O)N[C@H]1[C@H]([C@H](O)[C@H](O)CO)OC(C(=O)O)=C[C@@H]1NC(=N)N [Zanamivir]	0.63
CCOc1cc(N)c([N+](=O)[O-])cc1C(=O)NC1CCN(CC2CC=CCC2)CC1 (stereo unspecified) [Cinitapride Hydrogen Tartrate]	-0.46
CCC(=O)c1c(O)cc(O)cc1O [Flopropione]	0.18

Structure (SMILES)	z-score of subpopulation abundance
CC(C)c1c(C(=O)Nc2ccccc2)c(-c2ccccc2)c(-c2ccc(F)cc2)n1CC[C@@H](O)C[C@@H](O)CC(=O)O [Atorvastatin]	6.46
COc1ccc(C(C)=O)c(O)c1 [Paeonol]	0.01
Cc1cc(NS(=O)(=O)c2ccc(N)cc2)no1 [Sulfamethoxazole sodium]	-0.82
NC12CC3CC(CC(C3)C1)C2 [Amantadine]	0.12
COC(=O)C1=C(C)NC(C)=C(C(=O)OC(C)(C)CN(C)CCC(c2ccccc2)c2ccccc2)C1c1cccc([N+](=O)[O-])c1 (stereo unspecified) [Lercanidipine]	2.07
CC1(C)S[C@@H]2[C@H](NC(=O)[C@H](N)c3ccc(O)cc3)C(=O)N2[C@H]1C(=O)O [Amoxicillin]	0.05
CCC1=C(C)CN(C(=O)NCCc2ccc(S(=O)(=O)NC(=O)N[C@H]3CC[C@H](C)CC3)cc2)C1=O [Glimepiride]	-0.23
O=C(O)c1ccccc1C(=O)Nc1ccc(S(=O)(=O)Nc2nccs2)cc1 [Phthalylsulfathiazole]	-0.26
Clc1ccc(CCC(Cn2ccnc2)Sc2c(Cl)cccc2Cl)cc1 (stereo unspecified) [Butoconazole]	36.2
Cc1ccc(Sc2ccccc2N2CCNCC2)c(C)c1 [Vortioxetine]	-0.14
CN(Cc1cnc2nc(N)nc(N)c2n1)c1ccc(C(=O)N[C@@H](CCC(=O)O)C(=O)O)cc1 [Methotrexate disodium]	15.3
Clc1ccc(CCC(Cn2ccnc2)Sc2c(Cl)cccc2Cl)cc1 (stereo unspecified) [Butoconazole nitrate]	30.8
CC[C@@H]1/C=C(\C)C[C@H](C)C[C@H](OC)[C@H]2O[C@@](O)(C(=O)C(=O)N3CCCC[C@H]3C(=O)O[C@H](/C(C)=C/[C@@H]3CC[C@H](Cl)[C@H](OC)C3)[C@H](C)[C@@H](O)CC1=O)[C@H](C)C[C@@H]2OC [Pimecrolimus]	1.91
CN(Cc1cnc2nc(N)nc(N)c2n1)c1ccc(C(=O)N[C@@H](CCC(=O)O)C(=O)O)cc1 [Methotrexate]	8.39
CCC[S+]([O-])c1ccc2[nH]c(NC(=O)OC)nc2c1 (stereo unspecified) [Albendazole Oxide]	-0.72
COC(=O)C1=C(C)NC(C)=C(C(=O)OC)C1c1ccccc1[N+](=O)[O-] [Nifedipine]	0.64

From the supplement of paper PMC8975748
